In PubChem BioAssay (Tox21) one finds Potency data, which are given here for 40 compounds.

Values joined by “and” are separate entries in the source; they are usually repeats but may differ in a detail not shown here. Equal entries are not always repeated. Results filed as inconclusive are left out. A call without a number means that no potency is given here. Active and inactive are the calls of the source. Calls come from the whole dose curve.
Potency is the fitted concentration of half-maximal effect.

This assay in a line: qHTS assay to identify small molecule agonists of the AP-1 signaling pathway - cell viability counter screen (AID 1159525). Note: nearly all actives have a fitted effect of over 55% in size. The following applies: ME-180 (cervical carcinoma) AP-1-bla cells viability, ATP luminescence, 5 h; series mostly up to 76.8 µM. The text has this: National Center for Advancing Translational Sciences [NCATS]
NIH Chemical Genomics Center [NCGC]
U.S. Environmental Protection Agency [EPA]
National Institutes of Environmental Health Sciences [NIEHS]
National Toxicology Program [NTP]
U.S. Food and Drug Administration [FDA]
Activator protein-1 (AP-1), a transcription factor, plays an important role in tumor genesis by regulating genes involved in cell proliferation, differentiation, apoptosis, and angiogenesis. AP-1 activity is induced by a complex network of signaling pathways that involves extracellular signals, such as growth factors. The AP-1 protein complex formed from c-Fos and c-Jun binding to the AP-1 response element results in transcriptional activation of genes containing such elements within their promoter.
Low molecular weight molecules have been discovered and developed to modulate various components of these signaling pathways, for example, MAP kinase inhibitors. However, many points of pathway modulation remain untested due to the lack of chemical probes making this signaling locus of general interest.
Using a beta-lactamase reporter-gene under control of the AP-1 response element, a cell-based assay [CellSensor(TM) AP-1-bla ME-180 developed by Invitrogen Corp.] was used to measure EGF-induced signaling. The Tox21 10K library compounds were measured for their ability to positively modulate the action of EC50 EGF on reporter gene activity. Compounds were screened in a 15-pt titration series in 1536-well format. The cytotoxicity of the Tox21 compound library against this cell line was tested in parallel by measuring the intra cellular ATP content in the same wells.
Tox21 Assay Protocol Summary:
2500 cells/5uL in Opti-MEM medium containing 0.5% dialyzed FBS, 0.1 mM NEAA, 1 mM sodium pyruvate and 10 mM HEPES was dispensed into 1536-well black wall/clear bottom plates using a Multidrop dispenser and cells were cultured at 37 degrees Celsius overnight. Next day 23 nL of compounds dissolved in DMSO, positive controls or DMSO were delivered to each well using a pin tool. The plates were incubated at 37 degrees Celsius for 5 hours. 1 uL of LiveBLAzerTM B/G FRET substrate (Solution A+B+C+D) was added to each well using a Flying Reagent Dispenser. After incubated at room temperature for 2.5 hours the plates were measured on an EnVision plate reader at Excitation 405nm, Emission1=460nm and Emission 2=530nm. The %Activity was determined from the ratio of 460nm/530nm.
After the plates were read for Beta-Lactamase assay on Envision; 3 ul Cell Titer Glo (Promega) was added to measure the cytotoxicity and the plates were then incubated at RT in dark for 30 min. The luminescence was read on ViewLux (Perkin Elmer, Shelton, CT) using 6 sec exposure. ViewLux data was expressed as relative luminescence units.
For primary data analysis, raw plate reads for each titration point were first normalized relative to […] EGF control (100%) and DMSO only wells (basal, 0%).
For primary data analysis for viability assay, raw plate reads for each titration point were first normalized Tetra n-octyl ammonium bromide control (-100%) and DMSO (control, 100%).
On the technique in general: In qHTS, concentration-response curves come from the screen itself.
For the compound `CCCC[P+](CC)(CCCC)CCCC` (tested in a mixture with another compound), the Potency entry is “inactive”. Regarding `C[CH2][Hg][S]c1ccccc1C(=O)O`, the Potency is 4.36 µM (active) and 3.79 µM (active). To `CCCC[N+]1(C)[C@@H]2CC(OC(=O)[C@H](CO)c3ccccc3)C[C@H]1[C@@H]1O[C@@H]12` (stereo not given in full) belongs “inactive”; to `c1ccc2sc(SNC3CCCCC3)nc2c1`, “inactive”; to `COC(=O)C1(O)c2ccccc2-c2ccccc21`, “inactive”. In the case of `C1CS1`, the Potency entry is “inactive”. With `CCSCc1ccccc1OC(=O)NC`, the Potency result was “inactive”. As for `Clc1ccc(Cl)c(Cl)c1`, the Potency result was “inactive”. To `CC(C)CCON=O` belongs “inactive”. Regarding `CCc1ccccc1N`, the Potency result is “inactive”. Consider `Cc1ncc(C[n+]2csc(CCO)c2C)c(N)n1`, for which the Potency result is “inactive”.

With `O=C=NC1CCCCC1`, the Potency entry is “inactive”. Turning to `CC(C)c1ccc(OP(=O)(Oc2ccc(C(C)C)cc2)Oc2ccc(C(C)C)cc2)cc1`, the Potency entry was “inactive”. As for `COc1ccc2c(c1OC)C(=O)O[C@H]2[C@@H]1c2cc3c(cc2CCN1C)OCO3`, the Potency entry was “inactive”.

With `O=C(NC(=O)c1cc(F)c(F)cc1Cl)Nc1cc(F)ccc1N1CCC(C(=O)O)CC1`, the Potency result is “inactive”. For `N#CC(C#N)=C(C#N)C#N`, the Potency result was “inactive”.

`C=CCSSCC=C`: the Potency result is “inactive”. Then `CC(=O)NNc1ccccc1`, with “inactive”; and `CC(C)(c1ccccc1)c1cc(-n2nc3ccccc3n2)c(O)c(C(C)(C)c2ccccc2)c1`, with “inactive”; and `CCC(=O)O[C@@H]1C=C2CCC3C(CCC4(C)C3CC[C@@H]4OC(=O)CC)C2CC1` (stereo not given in full), with “inactive”. Consider `NP(N)(=O)NC(=O)c1ccc(F)cc1`, for which the Potency result was “inactive”.

Take `Nc1cccc2ccccc12`: the Potency entry was “inactive”. Turning to `COc1ccc(C(=O)c2c(C)n(CCN3CCOCC3)c3ccccc23)cc1`, the Potency entry was “inactive”. As to `CNC(=O)Oc1cccc(N=CN(C)C)c1`, the Potency entry is “inactive”. Regarding `CCOC(=O)NC(O)C(Cl)(Cl)Cl` (stereo not given), the Potency result was “inactive”. Take `CC(=O)OC(c1ccccc1)C(Cl)(Cl)Cl` (stereo not given): the Potency result is “inactive”. For `NNCCO`, the Potency entry is “inactive”.

`FC(Cl)(Cl)C(F)(Cl)Cl`: the Potency result is “inactive”.

For `O=[N+]([O-])c1cc(Cl)c(Cl)cc1Cl`, the Potency result was “inactive”. As to `O=C(O)c1cc(I)cc(I)c1I`, the Potency entry was “inactive”. For the compound `COC(=O)Cc1ccccc1`, the Potency result was “inactive”.

Regarding `COc1cc(CC(C)N)c(OC)cc1Br` (stereo not given), the Potency entry was “inactive”. As for `O=[N+]([O-])/C=C/c1ccccc1`, the Potency entry was “inactive”. As for `c1ccc2c(c1)sc1ccccc12`, the Potency result was “inactive”. To `C=CCc1ccc(OC(=O)Cc2ccccc2)c(OC)c1` belongs “inactive”; to `O=C(O)CCCOc1ccc(Cl)cc1Cl`, “inactive”; to `CCC1(CCC(C)C)C(=O)NC(=O)NC1=O`, “inactive”. Consider `CC(O)CN1CCN(CC(=O)[O-])CCN(CC(=O)[O-])CCN(CC(=O)[O-])CC1.[Gd+3]` (stereo not given), for which the Potency result was “inactive”. In the case of `Cc1ccc2c(C)cccc2c1`, the Potency entry was “inactive”. Turning to `CCCCCCCCCCCC[N+](C)(C)CCOc1ccccc1`, the Potency was 49 µM (active) and 23.9 µM (active).
